# Screening data from PubChem BioAssay.
# An excerpt weighted towards active compounds, which were near 6.5% of everything screened.
# HCMV antiviral = qHTS Assay for inhibitors of the human cytomegalovirus (HCMV) | HFF cells, HCMV-luciferase reporter, 72 h; hits give low values | AID 1259415, 2018 | 4.5% of 410,000 active | activity change, negative = inhibition, % at 57.5 µM; in the data active = activity change below about -60%; inconclusive = no clear call, values can overlap the other calls; inactive = above about -39%
#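 Compounds were evaluated in HFFs infected with an HCMV luciferase reporter virus (MOI 1 PFU/cell). Luciferase in lysates collected 72 h post infection served as the replication measure.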
# Marburg entry inh = qHTS for inhibitors of binding or entry into cells for Marburg Virus; Marburg virus pseudotyped entry inhibition, cell reporter; Potency, µM (top dose mostly 37.8 µM), for inactives: at the highest dose activity change, negative = inhibition, most hits filed as inhibitors; 1.8% of 300,000 active; AID 540276, 2011; calls by dose curve; tested in HEK293 cells; also: potency is read from the fitted curve at half-maximal effect
# VACV mCherry inh = qHTS for Stage-Specific Inhibitors of Vaccinia Orthopoxvirus: mCherry Reporter Primary qHTS. Vaccinia virus mCherry reporter infection, fluorescence. Potency, µM (doses to about 36.5 µM), for inactives: top-dose activity change, negative = inhibition, actives largely listed as inhibitors. 0.63% of 310,000 active. AID 720579, 2013; calls by dose curve; tested in A549 cells; also: potency is read from the fitted curve at half-maximal effect; nearly all actives have a fitted effect of over 35% in size
# FMDV antiviral = High Throughput Screening for Foot and Mouth Disease Virus Antivirals | Potency, µM (doses to about 57.9 µM), inactives show top-dose activity change, negative = inhibition, usual class: inhibitors | 1.2% of 410,000 active | FMDV antiviral cell-based qHTS; calls by dose curve; tested in HEK293T cells; also: read-out not given here; potency is read from the fitted curve at half-maximal effect; nearly all actives have a fitted effect of over 45% in size
# VACV Venus inh = qHTS for Stage-Specific Inhibitors of Vaccinia Orthopoxvirus: Venus Reporter Primary qHTS. Vaccinia virus Venus reporter expression, fluorescence. Potency, µM (top dose mostly 36.5 µM), inactives show at the top dose activity change, negative = inhibition, hits mostly inhibitors. 0.46% of 330,000 active; calls by dose curve; tested in A549 cells; also: potency is read from the fitted curve at half-maximal effect; nearly all actives have a fitted effect of over 30% in size
# Lassa entry inh = qHTS for Inhibitors of binding or entry into cells for Lassa Virus | Lassa virus pseudotype entry inhibition, cell reporter | Potency, µM (series often up to 37.9 µM), for inactives: top-dose activity change, negative = inhibition, usual class: inhibitors | 1.2% of 300,000 active | AID 540256, 2011; calls by dose curve; tested in HEK293 cells; also: potency is read from the fitted curve at half-maximal effect; nearly all actives have a fitted effect of over 50% in size
# Numbers without * were called inactive; i = inactive; ? = inconclusive; · = no result given; [ ] = another dose, or the depositor's remark. % is scaled to controls: 0 for no effect and ±100 for the full control effect.
SMILES,HCMV antiviral,Marburg entry inh,VACV mCherry inh,FMDV antiviral,VACV Venus inh,Lassa entry inh
Clc1ccc2c(c1)C(c1ccccc1Cl)=NCc1nnc(Br)n1-2,-33.9,?,12.6µM*,-19.0%,?,-17.9%
CCOC(=O)c1ccc(N2C(=O)c3n[nH]c(-c4ccco4)c3C2c2cccc([N+](=O)[O-])c2)cc1 (centres undefined),70.4,5.01µM*,?,35.5µM*,?,?
Cc1ccc(C)c(NC(=O)CCC(=O)N/N=C/c2cccnc2)c1,-31.2,·,·,-10.0%,·,·
O=C(Nc1ccc(C(=O)N2CCOCC2)cc1)c1cnn2c(C(F)F)cc(-c3ccccc3)nc12,38.9,?,?,0.0%,?,-0.6%[46.1 µM]
Cc1ccsc1/C=N/NC(=O)c1cc(-c2ccncc2)nc2ccccc12,-95.4*,0.581µM*,?,-19.5%,?,?
O=C(c1cc(-c2ccccc2)on1)N1CCOc2ccc(CN3CCN(c4ccccn4)CC3)cc2C1,·,·,i,-1.4%,-18.5%,·
Cc1ccc(C)c(N2CCN(C(=O)c3cc(S(=O)(=O)N4CCCC4)cn3C)CC2)c1,12.2,·,-4.9%,?,-20.0%,-1.7%[46.1 µM]
COc1cc(CN2CCC3(CC2)c2ccccc2[C@@H](NC(=O)c2ccccc2OC)[C@@H]3O)ccc1F,·,·,-23.0%,?,-23.8%,·
CC12C=CC(=O)C=C1CCC1C2C(=O)CC2(C)C1CCC2(O)C(=O)CO (centres undefined),-36.9,·,-2.8%,-13.8%,-14.5%,·
O=C1CCCCCN1Cc1nnc(SCc2nc3ccccc3s2)n1-c1ccccn1,-107.5*,22.8%,·,93.8%,·,-8.0%
Cc1c(C(=O)NCC2COCCO2)cnn1-c1ncc2c(n1)-c1ccccc1CC2 (centres undefined),·,·,?,26.7%,?,·
COc1cccc(C=NCCCN=Cc2cccc(OC)c2O)c1O,75.8,·,·,5.1%,·,·
Cc1ccsc1/C=C1\C(=O)NC(=S)N(C)C1=O,-101.5*,·,·,31.6µM*,·,·
Oc1ccc(C[C@H]2CNCCN2CCCCC2CCCCC2)cc1,?,·,?,-26.8%,11.2µM*,·
O=C(C1CCCN(Cc2cccc(Cl)c2)C1)N1CCCCC1 (centres undefined),5.0,·,·,-16.8%,·,·
CCc1nnc(NC(=O)c2nc(S(C)(=O)=O)ncc2Cl)s1,-12.2,-2.0%[46.1 µM],0.6%,?,7.7%,-9.2%[46.1 µM]
C[C@H](CO)N1C[C@H](C)[C@@H](CN(C)C(=O)Nc2ccc(C(F)(F)F)cc2)Oc2ccc(NC(=O)Cn3cnnn3)cc2C1=O,-2.5,·,i,-9.7%,-6.5%,·
C#CCNC(=O)C1CCN(c2ccc(S(=O)(=O)N3CCOCC3)cc2Cl)CC1,?,8.0%[46.1 µM],-3.8%,-29.7%,-4.5%,?
COc1ccc(NC(=O)C2CC(c3ccccc3Cl)=NO2)cc1 (centres undefined),-11.9,?,-14.0%,61.6%,-12.9%,13.8%
CC(C)(C)OC(=O)NCc1ccc(CNC(=O)c2[nH]cnc2C(=O)Nc2ccccc2F)cc1,-32.4,·,?,20µM*,?,·
CCOc1ccc(-n2c(SCC(=O)Nc3ccc(CC)cc3)nc3n[nH]c(C)c3c2=N)cc1,-22.8,?,-29.9%,-11.9%,?,?
Cc1ccc2nc(-c3ccccn3)c(N)n2c1,40.3,·,i,14.1µM*,0.9%,·
CC1CCN(C(=O)c2[nH]cnc2C(=O)N(C)Cc2ccccc2)CC1,-61.7*,·,-10.8%,1.4%,-4.4%,·
Cc1ccc(/C=N/Nc2cccc(C(=O)O)c2)s1,118.9,1.12µM*,i,3.55µM*,-9.5%,1.58µM*
Nc1ncnc2c1nc(Sc1ccc(Cl)cc1)n2[C@H]1OC2COP(=O)(O)O[C@H]2[C@@H]1O (some centres undefined),·,·,-2.7%,·,-13.1%,·
SMILES,HCMV antiviral,Marburg entry inh,VACV mCherry inh,FMDV antiviral,VACV Venus inh,Lassa entry inh
COc1cccc(C(=S)N2CCOCC2)c1OS(=O)(=O)c1ccc(Cl)cc1,-2.6,-13.2%[46.1 µM],-9.0%,24.8%,-3.6%,8.5%[46.1 µM]
Cc1ccc(Oc2ccccc2NC(=O)CN2C(=O)NC3(CCCC3)C2=O)cc1,-105.9*,·,·,-0.1%,·,·
Cc1ccc(C(=O)Cn2c(=N)n(N)c3ccccc32)cc1,39.0,·,·,39.8µM*,·,·
COc1ccccc1/C=N/Nc1cc(C)nc(N2CCOCC2)n1,35.7,·,·,-8.9%,·,·
COc1ccc(CN2CCN(C(=O)c3ccc(S(=O)(=O)N4CCCCCC4)cc3)CC2)cc1F,-77.4*,?,?,14.1µM*,-24.0%,?
CCCn1c(C)cc(C(=O)CN2C(=O)c3ccccc3S2(=O)=O)c1C,-86.4*,·,i,?,-12.9%,·
C=CCOC(=O)N[C@H](c1ccccc1)[C@H](C)C=CCC(=O)OC,·,9.3%[14.2 µM],·,·,·,·
CCOC(=O)c1c(-c2ccc(F)cc2)csc1NC(=O)CCN1CCOCC1,36.0,9.5%,-9.4%,-12.6%,-15.3%,-24.6%
COc1ccc2cc(/C=C3\SC(=S)NC3=O)c(N3CCOCC3)nc2c1,-88.2*,11.2µM*,-3.1%,28.2µM*,-10.7%,?
Cc1cccc(CC(C)NC(=O)CCc2nnc(-c3ccccc3)o2)n1 (centres undefined),19.9,·,·,20.9%,·,·
O=C(CSc1nc2ncccc2[nH]1)c1cccc([N+](=O)[O-])c1,-65.6*,?,?,-27.9%,-19.8%,-9.6%
Cc1ccc2nc(-c3cccs3)c(Nc3c(C)cccc3C)n2c1,18.4,7.08µM*,-24.0%,?,-14.6%,-2.3%[46.1 µM]
CN(C)S(=O)(=O)Oc1ccsc1C(=O)Nc1cccc(Cl)c1Cl,-68.0*,-21.5%,i,-29.8%,-15.4%,?
CC(Sc1ccc(S(=O)(=O)N2CCOCC2)cn1)c1ccccc1Cl (centres undefined),-14.2,?,-12.6%,-25.3%,-13.8%,8.91µM*
CCOC(=O)C1(CCOc2ccccc2)CCN(Cc2ccc(O)c(OCC)c2)CC1,20.5,11.2µM*,?,-25.6%,-12.2%,?
CCN(C)C(=O)C1=COC2=NC(=O)N(Cc3cccc(Cl)c3)CCN12,-7.1,·,·,·,·,·
COc1ccc(OCC(O)CN(C)C(=O)/C=C/c2cccc([N+](=O)[O-])c2)cc1 (centres undefined),-78.0*,0.2%[46.1 µM],-20.2%,-23.5%,6.4%,7.0%
CNC(=O)COC(=O)c1ccc(NC(=O)CC#N)cc1,-101.2*,-3.7%,i,7.2%,-10.3%,?
O=C(c1cn[nH]c1)N1CCc2c([nH]c3ccccc23)C1c1c(F)cccc1Cl (centres undefined),26.3,?,10µM*,-7.1%,-15.0%,?
